Results from PubChem BioAssay.
Activity calls are given as the source filed them.

Legend:
Albumin (Bos taurus) = Albumin (Bos taurus) (UniProt P02769); experiment: compounds binding labelled BSA control protein – biochemical, small-molecule microarray, Alexa647 label, 635/667 nm fluorescence, artefact control for SMM control protein annotation, profiling panel (AID 1118); settings: BSA-A647 binding, fluorescence 635 nm, higher = more signal;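 also: score merges 667 nm emission intensity and signal-to-noise per printed compound spot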
Sequence of Albumin (Bos taurus) (P02769 whole entry, looked up): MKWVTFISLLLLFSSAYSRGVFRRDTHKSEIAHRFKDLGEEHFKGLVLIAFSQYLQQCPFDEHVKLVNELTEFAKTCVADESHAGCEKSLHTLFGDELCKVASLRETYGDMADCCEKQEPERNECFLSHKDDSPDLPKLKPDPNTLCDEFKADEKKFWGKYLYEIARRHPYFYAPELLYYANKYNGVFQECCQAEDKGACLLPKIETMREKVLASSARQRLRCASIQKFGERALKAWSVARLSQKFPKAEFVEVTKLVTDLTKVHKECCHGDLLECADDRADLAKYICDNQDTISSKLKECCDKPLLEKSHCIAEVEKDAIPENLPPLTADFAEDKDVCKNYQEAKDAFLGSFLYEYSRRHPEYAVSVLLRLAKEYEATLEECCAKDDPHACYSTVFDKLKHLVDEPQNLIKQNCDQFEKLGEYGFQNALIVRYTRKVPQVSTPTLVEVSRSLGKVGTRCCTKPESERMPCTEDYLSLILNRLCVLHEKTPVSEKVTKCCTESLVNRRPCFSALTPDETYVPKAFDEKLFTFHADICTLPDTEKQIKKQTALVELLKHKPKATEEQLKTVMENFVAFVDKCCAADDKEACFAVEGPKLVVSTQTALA

[1] = probe aXIP binding to arrayed compounds – biochemical, NeuroSMM set, 635/667 nm fluorescence, primary screen (AID 1119); settings: small-molecule microarray, higher = more signal, called active from +8 up or from −8 down;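 also: probe is the protein aXip251-270 applied at 1 µg/mL to compound-printed slides; binding of probe to printed compounds measured as 667 nm fluorescence plus signal to noise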
[2] = probe aNOTCH3 binding on compound microarray – biochemical, small-molecule microarray, 635/667 nm fluorescence, primary screen (AID 1120); settings: higher = more signal;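 also: probe is a biotin-tagged antibody raised against NOTCH3 rather than NOTCH3 protein; score merges spot fluorescence near 667 nm with spot signal to noise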
[3] = probe aNOTCH2 binding on compound microarray – biochemical, small-molecule microarray, 635/667 nm fluorescence, primary screen (AID 1121); settings: higher = more signal;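 also: score merges feature fluorescence read at 667 nm with its signal to noise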
[4] = target: Carbonic anhydrase 2 (Homo sapiens) (UniProt P00918); experiment: compounds binding carbonic anhydrase 2 – biochemical, small-molecule microarray, Alexa647-labelled CAII, profiling panel (AID 1122); settings: CAII-A647 binding fluorescence, higher = more signal
[5] = COS7 lysate on small-molecule microarray, probe aHis, 635 nm (AID 1123); settings: COS7 cell lysate, fluorescence, higher = more signal;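 also: z-score combines 667nm fluorescence intensity with signal-to-noise per printed compound spot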
[6] = probe aLAP1 signal on lysate-treated microarray – cell lysate, small-molecule microarray, COS7 lysate, primary screen (AID 1124); settings: probe aLAP1, fluorescence, higher = more signal;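 also: lysate comes from COS7 cells expressing LAP1 and is applied at 0.3 µg/mL; score merges spot fluorescence near 667 nm with signal-to-noise over triplicate slides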
Sam68 (KHDRBS1) = experiment: compounds binding KHDRBS1 protein – biochemical, small-molecule microarray, 635 nm fluorescence, primary screen (AID 1125); settings: higher = more signal;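 also: score merges 667 nm channel intensity with signal to noise over triplicate slides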
[7] = test system: Chordin-like protein 2 (CHRDL2); experiment: compounds binding chordin-like 2 – biochemical, small-molecule microarray, 635 nm fluorescence, primary screen (AID 1126); settings: fluorescence 635 nm, higher = more signal;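 also: printed compound slides probed with Chrdl2 protein at 4 µg/mL for 1 h at 4 C; score merges 667 nm emission intensity with signal to noise over three replicate slides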
[8] = target: Concanavalin-A (Canavalia ensiformis) (UniProt P02866); experiment: compounds binding concanavalin A lectin – biochemical, small-molecule microarray, Alexa647 label, 635 nm, artefact control for SMM control protein annotation, primary screen (AID 1127); settings: ConA-A647 binding fluorescence, higher = more signal;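 also: z combines 667 nm emission intensity with signal-to-noise across three replicate slides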
Sequence of Concanavalin-A (Canavalia ensiformis) (P02866 whole entry, looked up): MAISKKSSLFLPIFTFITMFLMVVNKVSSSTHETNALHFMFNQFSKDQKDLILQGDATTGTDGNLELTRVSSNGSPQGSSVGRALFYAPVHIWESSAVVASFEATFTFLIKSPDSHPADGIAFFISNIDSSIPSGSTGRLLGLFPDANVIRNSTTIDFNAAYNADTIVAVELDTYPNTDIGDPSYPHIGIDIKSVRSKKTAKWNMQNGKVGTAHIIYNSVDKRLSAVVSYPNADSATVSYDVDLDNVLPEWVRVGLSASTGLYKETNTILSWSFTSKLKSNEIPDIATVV

Row | Structure (SMILES) | composite z-score (Albumin (Bos taurus)) | composite Z-score [1] | composite z-score [2] | composite z-score [3] | composite z-score [4] | composite z-score [5] | composite z-score [6] | composite z-score (Sam68 (KHDRBS1)) | composite z-score [7] | composite z-score [8]
1 | O=C(CS)NCCCCCCNC(=O)[C@H]1C[C@H]2C(=O)N3CCC[C@H]3C(=O)N2[C@H]1c1ccc(O)cc1 | 0.11 | 0.131 (inactive) | 0.298 | -0.147 | 0.389 | -0.125 | -0.0269 | 0.557 | 0.257 | 0.853
2 | Cc1c(NC(=O)/C(C#N)=C/C=C/c2ccccc2)c(=O)n(-c2ccccc2)n1C | 0.566 | 0.54 (inactive) | 0.0859 | 0.136 | 0.682 | 0.811 | -0.195 | -0.144 | 0.427 | 0.802
3 | C=C(CCCC)/C(=C/C[C@H](OC(C)=O)c1ccc(CO)o1)c1cc(C(=O)OC)ccc1OC | 0.588 | 0.297 (inactive) | 0.133 | -0.149 | 0.694 | 0.699 | 0.53 | 1.17 | 0.323 | 0.902
4 | CC(=O)NCCCC[C@@H]1NC(=O)[C@@H]2C[C@H](C(=O)NCCCCCC[N+](C)(C)C)[C@H](c3cccc(OCCO)c3)N2C1=O | -0.384 | 0.13 (inactive) | 0.163 | -0.0896 | 0.675 | 1.53 | 0.348 | 1.22 | 1.13 | 1.09
5 | C=C(C(=O)CC[C@@H](OC(C)=O)c1ccc(OCCO)cc1)C(C)C | 0.773 | 0.154 (inactive) | -0.122 | -0.0908 | 0.76 | 1.57 | -0.773 | 0.135 | 0.0246 | 0.187
6 | CCCC[C@@H]1C[C@H]1[C@@H](NC(=O)c1ccccc1)c1ccc(-c2ccccc2)cc1 | 0.891 | -0.0708 (inactive) | -0.0647 | -0.128 | 0.498 | 1.17 | -0.146 | 0.893 | -0.995 | 0.147
7 | COc1ccc([Si](C)(C)[C@@H]2[C@@H](CCO)O[C@]3(C(=O)N(Cc4cccc(N5CCCCC5=O)c4)c4ccccc43)[C@H]2C)cc1 | 0.532 | 0.6 (inactive) | 0.134 | -0.123 | 0.361 | 1.06 | 0.0492 | 1.29 | 0.128 | 0.961
8 | O=C1C2C=CC(C(O)CCc3ccccc3)N(Nc3ccccc3)C2C(=O)N1c1ccccc1 (stereo not given) | 0.861 | -0.107 (inactive) | 0.185 | 0.0278 | 0.65 | 2.82 | 0.899 | 1.3 | -0.788 | 1.2
9 | CN(C)CCCC[C@@H]1NC(=O)[C@@H]2C[C@H](C(=O)NCc3ccc(F)cc3)[C@H](c3cccc(OCCO)c3)N2C1=O | -0.202 | -0.398 (inactive) | -0.0311 | -0.0598 | 0.569 | 2 | 0.776 | 1.05 | 0.991 | 1.11
10 | Cn1c2c(c3ccccc31)C(=O)C1NC2C=CC1(C)C(=O)OCc1ccccc1 (stereo not given) | 0.445 | -0.0597 (inactive) | -0.242 | -0.166 | 0.682 | 1.77 | 1.46 | 1 | -2.55 | 0.909
11 | COC(=O)[C@@]1(Cc2ccc(OC)cc2)[C@H]2c3cc(C(=O)N4CCCC4)n(C[C@H](O)CO)c3C[C@H]2CN1C(=O)c1ccccc1 | 0.947 | 0.509 (inactive) | 0.0824 | 0.0817 | 0.869 | 1.62 | 0.226 | -0.0743 | -0.229 | 0.556
12 | O=c1cccc(-c2cccc3ccccc23)o1 | 0.702 | 0.276 (inactive) | -0.0377 | 0.0135 | 0.475 | 0.458 | 0.871 | 0.11 | -0.671 | -0.511
13 | C=CC[C@@]1(C(=O)OC)N=C(c2ccc(OCCCO)cc2)O[C@@H]1c1ccccc1CN=[N+]=[N-] | -0.13 | -0.169 (inactive) | 0.0419 | -0.102 | 0.586 | 1.48 | -0.11 | 0.38 | 0.373 | 0.518
14 | COc1ccc([Si](C)(C)[C@H]2[C@H](CC(=O)N(CCO)Cc3ccccc3)O[C@@]3(C(=O)N(Cc4cccc(N5C(=O)c6cccc7cccc5c67)c4)c4ccccc43)[C@@H]2C)cc1 | 0.375 | -0.025 (inactive) | -0.0821 | -0.154 | 0.519 | 0.934 | 0.228 | 0.75 | -0.108 | 1.09
15 | COCCOC(=O)N1C(=O)[C@@]2(c3cc(C#CCC(C(=O)OC)C(=O)OC)ccc31)[C@H](c1ccccc1OCCO)N1[C@H](c3ccccc3)[C@H](c3ccccc3)OC(=O)[C@H]1[C@@H]2C(=O)Nc1nc2ccccc2s1 | 0.757 | 0.794 (inactive) | 0.261 | -0.0048 | 0.324 | 1.93 | 1.47 | 1.31 | 0.554 | 1.12
16 | C=C[C@H](C)[C@H](O)c1ccc(OCCO)cc1 | -0.529 | -0.254 (inactive) | -0.502 | -0.185 | 0.264 | -1.09 | -0.177 | -1.74 | -2.23 | -0.802
17 | C=CCC(OC(C)=O)[C@@H]1[C@@H](N(Cc2cc3ccccc3o2)C(=O)c2ccc(-c3ccccc3)cc2)c2cc(OCCCO)ccc2N1C(=O)Cc1ccc2ccccc2c1 (stereo not given in full) | -0.0043 | -0.12 (inactive) | -0.0716 | -0.166 | -0.127 | 0.466 | 0.255 | -0.156 | 0.213 | -0.136

Row | Structure (SMILES) | composite z-score (Albumin (Bos taurus)) | composite Z-score [1] | composite z-score [2] | composite z-score [3] | composite z-score [4] | composite z-score [5] | composite z-score [6] | composite z-score (Sam68 (KHDRBS1)) | composite z-score [7] | composite z-score [8]
18 | CCCCC(=C=CC[C@H](O)c1ccccc1OCCO)C[C@H](O)c1cc(Cl)cc(Cl)c1O | 0.233 | 0.45 (inactive) | -0.0448 | -0.175 | 0.649 | 0.499 | 0.569 | 0.811 | -0.473 | 0.907
19 | CN(C)CCCC[C@@H]1NC(=O)[C@@H]2C[C@H](C(=O)NCCCCCCN)[C@H](c3ccc(O)cc3)N2C1=O | -0.254 | 0.142 (inactive) | 0.575 | 0.271 | 0.674 | 1.81 | 0.821 | 1.31 | 0.808 | 0.616
20 | C#C[C@H](O[Si](C#CCCCCCC)(C(C)C)C(C)C)c1ccccc1 | -0.22 | 0.364 (inactive) | -0.22 | -0.155 | 0.342 | 0.43 | -0.281 | 0.524 | -0.0786 | -0.0042
21 | O[C@@H](Cc1ccccc1)[C@@H](/C=C/c1ccccc1)NCc1ccccc1Br | -0.786 | -0.577 (inactive) | -0.358 | -0.192 | -0.53 | 0.0935 | -0.329 | -0.815 | -0.77 | -1.05
22 | C=CCNC(=O)[C@H]1[C@@H]2C(=O)O[C@@H](c3ccccc3)[C@@H](c3ccccc3)N2[C@@H](c2ccc(O)cc2)[C@]12C(=O)Nc1ccc(C#Cc3ccc(OC)cc3)cc12 | -0.208 | -0.155 (inactive) | -0.0903 | 0.0086 | 0.38 | 1.68 | 0.616 | 1.3 | 0.704 | 0.552
23 | O=P(NCC1(CC2(c3ccccc3)CO2)CC1)(c1ccccc1)c1ccccc1 (stereo not given) | 0.0287 | -0.187 (inactive) | -0.159 | -0.0451 | 0.692 | 2.49 | 0.106 | -0.31 | -0.821 | -0.805
24 | O=C1O[C@@H](c2ccccc2)[C@@H](c2ccccc2)N2[C@@H](c3ccccc3OCCO)[C@]3(C(=O)Nc4ccc(C#CC5(O)CCCCCC5)cc43)[C@@H](C(=O)NC[C@H](O)c3ccccc3)[C@H]12 | 0.644 | 1.17 (inactive) | 0.638 | 0.0062 | 0.244 | 2.29 | 0.146 | 1 | -0.134 | 0.622
25 | O=C1OCC=C[C@H]2OC34C=CCN(c5ccc6ccccc6c5)C(=O)[C@H]3N(CCO)C(=O)[C@@H]4[C@@H]12 (stereo not given in full) | -0.855 | 0.138 (inactive) | -0.172 | -0.115 | 0.804 | 0.174 | -0.532 | -0.873 | -2.08 | -0.681
26 | [N-]=[N+]=Nc1ccccc1[C@@H]1OC(c2ccc(OCCCO)cc2)=N[C@]1(CCS(=O)(=O)c1ccccc1)C(=O)O | 0.829 | 0.834 (inactive) | 0.416 | -0.0323 | 0.683 | 1.61 | -0.252 | 1.31 | 0.012 | 1.15
27 | O=C1O[C@H](c2ccccc2)[C@H](c2ccccc2)N2[C@H]1[C@@H](C(=O)N1CCCCCCC1)[C@]1(C(=O)Nc3ccc(C#CC4=CCCCC4)cc31)[C@H]2c1ccc(O)cc1 | 0.599 | 10.9 (active) | 2.37 | 1.22 | 1.1 | 5.31 | 1.2 | 1.35 | 1.71 | 1.14
28 | CCN(CC)c1ccc(N2CC=CC34O[C@@H]5C=CCCOC(=O)C5[C@H]3C(=O)N(CCCO)[C@@H]4C2=O)cc1 (stereo not given in full) | -0.87 | -0.0662 (inactive) | -0.0387 | -0.102 | -0.177 | -0.291 | -0.332 | -0.876 | -0.218 | -2.31
29 | O=C1O[C@@H](c2ccccc2)[C@@H](c2ccccc2)N2[C@@H](c3ccc(O)cc3)[C@]3(C(=O)Nc4ccc(C#CCCO)cc43)[C@@H](C(=O)O)[C@H]12 | 0.323 | 0.674 (inactive) | 1.05 | 0.734 | 0.653 | 2.34 | 0.734 | 0.872 | 0.434 | 1.03
30 | CN1C(=O)C2C=CC(C(O)C3=C[C@H]4C[C@@H](C3)C4(C)C)N(Nc3ccc([N+](=O)[O-])cc3[N+](=O)[O-])C2C1=O (stereo not given in full) | 0.909 | 1.09 (inactive) | 0.289 | 0.186 | 0.722 | 2.38 | 0.805 | 1.12 | 0.51 | 1.16
31 | Cc1ccc(N2C(=O)c3ccccc3[C@@H](C(=O)NCC(C)C)[C@@H]2c2ccc(CO)cc2)nc1 | -0.795 | -0.204 (inactive) | -0.465 | -0.166 | 0.806 | 0.121 | 0.474 | -0.205 | -0.323 | -0.418
32 | C=CC[C@@]1(C(=O)NCc2ccccc2)N=C(c2ccc(OCCCO)cc2)O[C@@H]1c1ccccc1CN=[N+]=[N-] | 0.889 | 1.01 (inactive) | 0.525 | 0.117 | 0.721 | 2.95 | 0.88 | 1.26 | -0.58 | 1.03
33 | O=S(=O)(NCCCO)c1ccc(Br)cc1 | 0.45 | -0.854 (inactive) | -0.0414 | -0.057 | 0.62 | 0.0505 | 0.337 | 0.522 | 0.678 | 0.397
34 | C[N+](C)(C)CCCC[C@@H]1NC(=O)[C@@H]2C[C@H](C(=O)NCCCCCCNC(=O)CS)[C@H](c3cccc(OCCO)c3)N2C1=O | -0.658 | 0.802 (inactive) | -0.0984 | -0.174 | 0.332 | 1.04 | 0.264 | 0.129 | 0.393 | -0.258
